# Assay results: PubChem BioAssay (NCI)
# Compounds without any hit were thinned out: in the full panel of roughly 83,000, 20% have a hit.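 Cells were grown in 96-well plates and exposed to the test compound at a single concentration for 48 hours; results are reported as percent growth, with values below 10 considered active.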 Unmarked numbers belong to inactive results. Calls of active or inactive are those of the source.
# Tested on: SK-OV-3 ovarian
# Experiment: NCI-60 one-dose screen, 48 h (100 = growth as untreated, 0 = no growth, -100 = all killed)
# Conditions: 10 µM unless noted
# Method: Growth inhibition of the SK-OV-3 human tumor cell line is measured as a screen for anti-cancer activity. Cells are grown in 96 well plates and exposed to the test compound for 48 hours. Compounds are tested at a single concentration, which is 10^-5 M for most compounds. The reported endpoint is percent growth (GI% or GIPRCNT), where numbers from 0 - 100% represent growth inhibition, and numbers from -100% - 0 represent cell death. For example, a value of 40 represents 60% growth inhibition. A value of 0 means no net growth occurred over the course of the experiment. A value of -40 indicates 40% of cells at the beginning of the experiment died by the end of the experiment. A value of -100 means all cells are dead at the end of the experiment.
# NCI-60 Human Tumor Cell Lines Screen was performed using the standard one-dose NCI protocol, which is described in more detail at https://dtp.cancer.gov/discovery_development/nci-60/default.htm.
# Compounds with GIPRCNT values below 10 were considered active. Activity score was based on GIPRCNT using the following formula: […]
# Score is 0 for GIPRCNT values of 100 or above, 50 for GIPRCNT values of 0, and 100 for GIPRCNT values of -100.
row,SMILES,growth
1,COC(=O)C(N)CSC(c1ccccc1)(c1ccccc1)c1ccccc1 (stereo not given),19.4%
2,Cc1cc(N=O)cc(C(C)(C)C)c1O,75.8%
3,COC(=O)[C@]12CC[C@@H](C)[C@H](C)[C@@H]1C1=CC(=O)[C@@H]3[C@@]4(C)C[C@@H](O)[C@H](O)[C@@]5(C)COC(=C45)C[C@@]3(C)[C@]1(C)CC2,83.9%
4,CCN(CC)C(=O)CCCCCn1c2ccccc2c2c3c(c4c5ccccc5[nH]c4c21)C(=O)N(O)C3=O,79.5%
5,CCCCCCCC(=O)SCC/C=C/[C@@H]1CC(=O)NCc2cccc(n2)CN(Cc2ccc(Cl)cc2)CC(=O)N[C@@H](C(C)C)C(=O)O1,-24.5% (active)
6,COc1ccc(/C=C(\C#N)c2cc3ccccc3n2C(C)=O)cc1,107%
7,COc1ccc(OC)c(-c2c(C#N)c(-c3ccco3)nc3c2c(-c2ccccc2)nn3-c2ccccc2)c1,95.8%
8,COc1ccc2c(c1)C(Br)=C(CCO)C2c1ccccc1 (stereo not given),78.1%
9,Oc1ccc(CCC2CCCC(CCc3ccc(OCCF)cc3)N2)cc1 (stereo not given),96%
10,O=C1Nc2ccccc2/C1=C/c1cn(CCCn2c3ccccc3c(=O)c3ccccc32)c2ccccc12,86.6%
11,CN(C)c1cccc2[nH]c(-c3[nH]ncc3Nc3ccnc(N)n3)nc12,0.381% (active)
12,N#CCCCCCn1c2ccccc2c2c3c(c4c5ccccc5n(CCCCCC#N)c4c21)C(=O)N(O)C3=O,71.2%
13,Cc1nn(-c2ccc(Cl)cc2)c(=O)n1CCn1cnc2ccccc21,113%
14,NS(=O)(=O)c1ccc(CCNC(=O)/C=C/c2ccc(Cl)cc2)cc1,105%
15,Cc1cc(Cl)c2c(N(C)C)cccc2n1,92.4%
16,O=c1c2sc3ncc(Br)cc3c2ncn1-c1cccc(Cl)c1,67.6%
17,NNC(=O)c1nc2ccccc2[nH]1,83.3%
18,Cc1ccc(-c2ccc(/C=C(\C#N)c3nc(-c4ccco4)cs3)o2)cc1,101%
19,CC(=O)n1c(/C(C#N)=C/c2ccc(N(C)C)cc2)cc2ccccc21,34.8%
20,NC(Cc1ccc(O)cc1)C(=O)N/N=C/c1ccccc1O (stereo not given),113%

row,SMILES,growth
1,C=C(C)[C@@H]1CC[C@]2(C=NCCCNCCCCNCCCN)CC[C@]3(C)[C@H](CC[C@@H]4[C@@]5(C)CCCNC(C)(C)[C@@H]5CC[C@]43C)[C@@H]12,95.8%
2,Nc1c2c(nc3ccc(Cl)cc13)CC(c1ccccc1)CC2=O (stereo not given),76.9%
3,C=C1C(=O)O[C@H]2[C@H]1CC/C(COC(=O)NCCc1c[nH]c3ccccc13)=C\CC[C@@]1(C)O[C@@H]21,89.1%
4,CNC(=O)c1cc(Oc2ccc3nc(NC(=O)Nc4ccc(Cl)cc4)sc3c2)ccn1,82%
5,Nc1ccccc1NC(=O)c1ccc(CN2CCC/C(=C\c3ccccn3)C2=O)cc1,48.2%
6,COc1c(N)c2c(c([N+](=O)[O-])c1OC)C(=O)OC2,105%
7,C=C(C)[C@@H]1CC[C@]2(CN)CC[C@]3(C)[C@H](CC[C@@H]4[C@@]5(C)CCC(=O)NC(C)(C)[C@@H]5CC[C@]43C)[C@@H]12,92%
8,COC(=O)[C@]12CC[C@@H](C)[C@H](C)[C@@H]1C1=CC[C@@H]3[C@@]4(C)C[C@@H](O)OC[C@](C)(C=O)C4C(=O)C[C@@]3(C)[C@]1(C)CC2 (stereo not given in full),-0.332% (active)
9,Cc1ccc2oc(=O)cc(-c3sc(N4CCCCC4)nc3-c3ccccc3)c2c1,86.9%
10,COC(=O)[C@@H]1[C@H]2C[C@H]3c4[nH]c5cc(OC)ccc5c4CCN3C[C@@H]2C[C@H](OC(=O)/C=C/c2ccnc(OC)c2)[C@H]1OC,96%
11,C=C(C)[C@@H]1CC[C@]2(C(=O)O)CC[C@]3(C)[C@H](CC[C@@H]4[C@@]5(C)C/C(=C/c6cccc(I)c6)C(=O)C(C)(C)[C@@H]5CC[C@]43C)[C@@H]12,24.2%
12,O=C(NCN1C(=O)c2cccc3cccc(c23)C1=O)N1CCC(Cc2ccccc2)CC1,91.3%
13,C#CCn1c(C)cc(C)c(C#N)c1=O,118%
14,O=C(O)c1cccc2c1Cc1cc([N+](=O)[O-])ccc1-2,107%
15,COC(=O)CNc1nc(N(C)O)nc(N(C)O)n1,50.8%
16,CN(C)CCCCC(C(=O)CBr)(c1ccccc1)c1ccccc1,79.1%
17,C[C@H]1[C@H]2C3=CC[C@@H]4[C@@]5(C)C/C(=C/c6ccco6)C(=O)C(C)(C)[C@@H]5CC[C@@]4(C)[C@]3(C)CC[C@@]2(C(=O)N2CCOCC2)CC[C@@H]1C,107%
18,CC(=O)O[C@H]1CC[C@]2(C)[C@H]3C(=O)C=C4[C@@H]5C[C@](C)(C(=O)N6CCCNCC6)CC[C@]5(C)CC[C@@]4(C)[C@]3(C)CC[C@H]2C1(C)C,70.6%
19,CCCCCCCN(CCCCCCC)C(=N)c1ccnc2ccccc12,36.8%
20,Cn1cc(-c2nc(-c3cn(C)c4ncccc34)cs2)c2ccccc21,43.2%
